An excerpt weighted towards active compounds, which were near 18% of everything screened.
TGFb inhibitor – inhibitors of TGF-b signaling; actives 1.2% (n = 410,000); Potency, µM (highest dose often 46.1 µM), inactives show top-dose activity, negative = inhibition, actives largely listed as inhibitors; HepG2 CAGA-GFP TGF-b/SMAD3 reporter, GFP fluorescence, 18 h; TGF-beta stimulated, 500 pg/mL final; AID 588855; further: potency means the concentration at half of the fitted maximal effect; on the % scale 0 is the no-effect control and ±100 the full control effect; nearly all actives have a fitted effect of over 65% in size
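Smad-responsive CAGA-GFP expression was quantified in HEPG2 cells exposed to compounds and 500 pg/mL final TGF-beta for 18 h at 37 degrees C; unstimulated wells defined full inhibition.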
IL-1B inflam inh – inflammasome signaling inhibition, IL-1 beta readout; actives 4.7% (n = 360,000); activity change, % at 57.5 µM; THP-1 LPS/ATP IL-1B secretion, AlphaLISA, 16 h; hits give low values; in the data active means activity change below about -50%; inconclusive means mostly about -30% to -49%; further: on the % scale 0 is the no-effect control and ±100 the full control effect
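THP-1 cells pretreated 1 hr with compounds (up to 57.5 uM final), then stimulated with LPS (250 ng/mL final) plus ATP (1.25 mM final); secreted IL-1B measured by AlphaLISA after 16 hr, decreased signal indicating inhibition.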
DT40 TDP1 no CPT – qHTS for Inhibitors of human tyrosyl-DNA phosphodiesterase 1 (TDP1): qHTS in cells in absence of CPT. AID 686978, 2013. DT40 Tdp1-/- hTDP1 cells, no CPT, ATP luminescence, 48 h. actives 15% (n = 420,000). Potency, µM (titrated, usually from 46.2 µM), for inactives: at the top dose activity change, negative = growth inhibition, hits mostly inhibitors; further: potency means the concentration at half of the fitted maximal effect; on the % scale 0 is the no-effect control and ±100 the full control effect; nearly all actives have a fitted effect of over 55% in size
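Cells were dispensed at 400 per well, compounds added by pin tool, plates incubated ≥48 hr at 37 °C, then CellTiter-Glo added for 30 min at room temperature before luminescence reading. Line: DT40 Tdp1-/- complemented with hTDP1; camptothecin omitted.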
TDP1 cell CPT – DT40-hTDP1 cell growth loss with CPT. chicken DT40 Tdp1-/-;hTDP1 cells + 20 nM CPT, ATP luminescence, 48 h. Potency, µM (highest dose often 46.2 µM), for inactives: at the highest dose activity change, negative = growth inhibition, actives largely listed as inhibitors. actives 12% (n = 420,000); further: potency means the concentration at half of the fitted maximal effect; on the % scale 0 is the no-effect control and ±100 the full control effect; nearly all actives have a fitted effect of over 55% in size
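Chicken DT40 Tdp1-/- cells complemented with human TDP1, 400 cells/well, exposed to compounds plus 20 nM camptothecin for at least 48 h at 37 C; viability read as ATP content by CellTiter-Glo luminescence.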
TDP1 inh – TDP1 (human) enzyme inhibition | AID 485290 | recombinant TDP1, AlphaScreen DNA substrate cleavage | Q9NUW8 | Potency, µM (titrated, usually from 130 µM), for inactives: at the top dose activity change, negative = inhibition, actives largely listed as inhibitors | actives 0.28% (n = 350,000); further: potency means the concentration at half of the fitted maximal effect; on the % scale 0 is the no-effect control and ±100 the full control effect; nearly all actives have a fitted effect of over 40% in size
Target sequence (Q9NUW8 whole entry, looked up): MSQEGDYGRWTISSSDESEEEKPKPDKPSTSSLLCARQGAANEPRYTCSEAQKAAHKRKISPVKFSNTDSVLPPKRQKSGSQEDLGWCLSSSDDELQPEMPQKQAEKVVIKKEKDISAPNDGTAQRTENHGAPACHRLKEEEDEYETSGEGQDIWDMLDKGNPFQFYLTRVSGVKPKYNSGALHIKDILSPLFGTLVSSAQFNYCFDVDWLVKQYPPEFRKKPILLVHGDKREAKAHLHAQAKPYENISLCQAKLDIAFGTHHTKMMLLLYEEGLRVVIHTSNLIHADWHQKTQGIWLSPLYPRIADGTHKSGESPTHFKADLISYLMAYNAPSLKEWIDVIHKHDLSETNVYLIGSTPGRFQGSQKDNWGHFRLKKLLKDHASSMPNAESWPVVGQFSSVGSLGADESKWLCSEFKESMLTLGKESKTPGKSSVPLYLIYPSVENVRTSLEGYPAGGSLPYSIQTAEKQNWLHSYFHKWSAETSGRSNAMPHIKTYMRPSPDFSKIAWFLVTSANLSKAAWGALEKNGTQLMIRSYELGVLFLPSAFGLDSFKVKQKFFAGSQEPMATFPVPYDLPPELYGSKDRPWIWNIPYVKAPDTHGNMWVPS
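Enzyme-compound mixtures sat 15 min at room temperature, followed by a 5 min reaction with 15 nM final substrate and 10 min with AlphaScreen beads. Recombinant human Tdp1 was used at 1 nM final.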
HepG2 tox – kills HepG2 cells in TGF-b inhibitor counter-screen. HepG2 CAGA-GFP viability, ATP luminescence, 18 h. Potency, µM (highest dose often 46.1 µM), for inactives: at the top dose activity change, negative = cytotoxicity, usual class: cytotoxic. actives 0.76% (n = 410,000); further: potency means the concentration at half of the fitted maximal effect
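HepG2 CAGA-GFP cells (1000/well, DMEM with 1% FBS) received compound, then TGF-beta at 500 pg/mL final, and were incubated 18 hours at 37 degrees C. Viability was read by CellTiter-Glo luminescence. Media-only wells were set as complete cell-killing and DMSO as no toxicity.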
Active calls of the source: *; ! = not active in a repeat; [ ] = dose if it differs, or a comment. Unless noted, the call rests on the fitted dose curve; in most records, active means well fitted curve in the direction sought with a large enough effect; inconclusive means small, poorly fitted or top-dose-only effect, or another doubt; inactive means no such curve, though single readings can be large; an effect the other way counts as inactive or inconclusive.

Results for C#CC(=O)N(c1cccc(OC)c1)C(C(=O)NC1CCCC1)c1cccs1 (stereo not drawn) ?
TGFb inhibitor: 22.4µM*; IL-1B inflam inh: -101.8*; DT40 TDP1 no CPT: 2.31µM*; TDP1 cell CPT: 1.03µM*; TDP1 inh: -3.9%; HepG2 tox: 8.91µM*

Results for Cn1c(=O)c2c(n3c4ccccc4nc13)NC(=O)CC2c1ccccc1F (stereo not drawn) ?
TGFb inhibitor: -14.9%; DT40 TDP1 no CPT: inconclusive; TDP1 cell CPT: inconclusive; TDP1 inh: 9.3%; HepG2 tox: 3.1%

Results for Cc1ccccc1N1CCN(c2ncnc3scc(-c4cccs4)c23)CC1 ?
TGFb inhibitor: -28.0%; IL-1B inflam inh: -10.4; DT40 TDP1 no CPT: 9.2µM*; TDP1 cell CPT: 13µM*; TDP1 inh: 0.0%; HepG2 tox: 3.3%

Results for CCNC(=S)NNC(=O)c1ccc(OC)cc1 ?
TGFb inhibitor: 5.7%; IL-1B inflam inh: 29.2; DT40 TDP1 no CPT: -5.2%; TDP1 cell CPT: -3.3%; TDP1 inh: -2.8%; HepG2 tox: 4.6%

Results for CC(=O)c1ccc2c(c1)OCCOCCOCCOCCO2 ?
TGFb inhibitor: -1.6%; IL-1B inflam inh: 0.4; DT40 TDP1 no CPT: -0.7%; TDP1 cell CPT: 3.0%; TDP1 inh: 0.0%; HepG2 tox: -8.2%

How did O=C(CN(c1ccccc1)S(=O)(=O)c1ccc(Cl)cc1)Nc1cccnc1 do in these assays?
TGFb inhibitor: -17.4%; IL-1B inflam inh: -11.6; DT40 TDP1 no CPT: -17.9%; TDP1 cell CPT: 2.1%; HepG2 tox: -10.0%

How did O=C(C[C@H]1C/C=C\C[C@H](NC(=O)OCC2c3ccccc3-c3ccccc32)C(=O)O[C@@H](c2ccccc2)CNC1=O)NCCO do in these assays?
TGFb inhibitor: -0.2%; IL-1B inflam inh: -8.7; DT40 TDP1 no CPT: 10.3µM*; TDP1 cell CPT: 9.2µM*; TDP1 inh: -0.1%; HepG2 tox: -15.3%

How did O=[N+]([O-])c1cc([N+](=O)[O-])c(Oc2ccc(F)cc2)cc1NN1CCCCC1 do in these assays?
TGFb inhibitor: 29.1%; IL-1B inflam inh: 29.1; DT40 TDP1 no CPT: -7.6%; TDP1 cell CPT: -14.4%; HepG2 tox: 21.6%

Results for COc1cccc(Nc2c3c(nc4c(-c5ccccc5)c(C)nn24)CCC3)c1 ?
TGFb inhibitor: -11.0%; IL-1B inflam inh: 1.1; DT40 TDP1 no CPT: 13µM*; TDP1 cell CPT: 5.8%; TDP1 inh: -8.0%; HepG2 tox: -13.0%

What do the screens show for `Cc1ccccc1C(=O)Nc1cccc(NC(=O)c2ccc(C(C)(C)C)cc2)c1`?
TGFb inhibitor: inconclusive; DT40 TDP1 no CPT: 5.8µM*; TDP1 cell CPT: 8.2µM*; TDP1 inh: -0.4%[12.3 µM]; HepG2 tox: -21.7%

How did Cc1cc(C)n2nc(CC#N)c(C#N)c2n1 do in these assays?
TGFb inhibitor: 4.9%; IL-1B inflam inh: 15.6; DT40 TDP1 no CPT: -13.2%; TDP1 cell CPT: 13.8%; TDP1 inh: 0.0%; HepG2 tox: 6.2%

What do the screens show for `COc1ccccc1C(=O)NNC(=O)c1ccccc1Br`?
TGFb inhibitor: -3.7%; IL-1B inflam inh: 33.7; DT40 TDP1 no CPT: 8.3%; TDP1 cell CPT: -6.8%; HepG2 tox: -15.1%

Results for COc1cc(-c2cnc3c(NC=O)cc(-c4ccccc4)cn23)cc(OC)c1OC ?
TGFb inhibitor: -6.4%; IL-1B inflam inh: 138.8; DT40 TDP1 no CPT: 0.0461µM*; TDP1 cell CPT: 0.0092µM*; HepG2 tox: -36.0%

How did CC1=C(c2ccc(C(C)C)cc2)S(=O)(=O)N=C1N1CCN(c2ccc(F)cc2)CC1 do in these assays?
TGFb inhibitor: -8.3%; DT40 TDP1 no CPT: 10.3µM*; TDP1 cell CPT: 20.6µM*; TDP1 inh: -2.9%; HepG2 tox: -7.9%

Results for NC(=O)[C@H]1CC2(CC(c3cccc(NC(=O)[C@H]4CCC(=O)N4)c3)=NO2)CN1C(=O)c1ccccc1 (stereo partly drawn) ?
TGFb inhibitor: 1.7%; IL-1B inflam inh: 9.2; DT40 TDP1 no CPT: 0.1%; TDP1 cell CPT: -27.3%; TDP1 inh: 14.1µM*; HepG2 tox: 10.5%

What do the screens show for `CCCCNC(=O)NS(=O)(=O)c1ccc(N)cc1`?
DT40 TDP1 no CPT: -27.1%; TDP1 cell CPT: 6.9%; TDP1 inh: 5.1%

Results for COc1ccc(C2=CC(c3c(C)nn(-c4ccccc4)c3Cl)n3nnnc3N2)cc1OC (stereo not drawn) ?
TGFb inhibitor: -0.3%; IL-1B inflam inh: -67.2*; DT40 TDP1 no CPT: 14.6µM*; TDP1 cell CPT: inconclusive; TDP1 inh: 8.3%; HepG2 tox: 15.1%

What do the screens show for `O=C(N/N=C/c1[nH]c2ccccc2c1Cl)c1cccc(Br)c1`?
TGFb inhibitor: 1.2%; IL-1B inflam inh: -83.9*; DT40 TDP1 no CPT: inconclusive; TDP1 cell CPT: 4.1%; TDP1 inh: -3.8%; HepG2 tox: 11.2%

Results for CCOc1ccc(CCNC(=O)c2ccc(Cn3c(=O)c4cccn4c4cccnc43)cc2)cc1 ?
TGFb inhibitor: inconclusive; DT40 TDP1 no CPT: 20.6µM*; TDP1 cell CPT: 13µM*; HepG2 tox: -5.1%

What do the screens show for `C[C@H](NC(=O)C1CCN(S(=O)(=O)c2ccccc2)CC1)C(=O)NC1CC1`?
TGFb inhibitor: 1.5%; IL-1B inflam inh: 17.1; DT40 TDP1 no CPT: -3.4%; TDP1 cell CPT: -10.4%; HepG2 tox: -13.3%

How did Cc1ccc(C)n1-c1nnc(N2CCCC(C(=O)NCc3ccccc3)C2)s1 (stereo not drawn) do in these assays?
DT40 TDP1 no CPT: inconclusive; TDP1 cell CPT: inconclusive; TDP1 inh: 5.1%; HepG2 tox: -16.6%

How did COc1ccc(C(C)(C)C)cc1NC(=O)c1cc(S(=O)(=O)N(C)C)ccc1N1CCCC1 do in these assays?
TGFb inhibitor: 8.3%; IL-1B inflam inh: -1.4; DT40 TDP1 no CPT: inconclusive; TDP1 cell CPT: 20.6µM*; TDP1 inh: 4.7%; HepG2 tox: -3.4%

High-throughput results from PubChem.
